Source: the supplement of paper PMC6555819

Experiments:
Assay in all cases: PBM binding z-score (relative to random genomic background probes); higher = stronger binding; sequences stand for … in GC…GCGATTGACAGCGTAGAATGAAGG
[1] = system: PPARg:RXRa DBDmut IVT, anti-RXR (DBD mutation: RXRa K156A/R161A, NR concentration 270 nM, RXRa partner concentration 90 nM)
How it was run: (§1)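 Regression normalization was applied to scanned fluorescence from custom Agilent 4×180K protein-binding microarrays. Before scanning, arrays were incubated 1 h with ligand-free nuclear receptor dimers, and binding was detected with antibodies against each partner (one per run). Binding z-scores use the random background probes as reference.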

[2] = system: PPARg:RXRa IVT, anti-PPARg (NR concentration 270 nM, RXRa partner concentration 90 nM)
How it was run: as §1

[3] = system: PPARg DBDmut:RXRa IVT, anti-PPARg (DBD mutation: PPARg1 K132A/R137A, NR concentration 270 nM, RXRa partner concentration 90 nM)
How it was run: as §1

[4] = system: PPARg DBDmut IVT, anti-PPARg (DBD mutation: PPARg1 K132A/R137A, NR concentration 270 nM)
How it was run: as §1

[5] = system: PPARg homodimer (NR concentration 180 nM)
How it was run: as §1

[6] = system: PXR:RXRa (NR concentration 270 nM, RXRa partner concentration 90 nM)
How it was run: as §1

[7] = system: PXR homodimer (NR concentration 270 nM)
How it was run: as §1

[8] = system: RARa:RXR (NR concentration 270 nM, RXRa partner concentration 90 nM)
How it was run: as §1

[9] = system: RARa homodimer (NR concentration 270 nM)
How it was run: as §1

[10] = system: RARb:RXRa (NR concentration 270 nM, RXRa partner concentration 90 nM)
How it was run: as §1

Row | Sequence | PBM binding z-score [1] | PBM binding z-score [2] | PBM binding z-score [3] | PBM binding z-score [4] | PBM binding z-score [5] | PBM binding z-score [6] | PBM binding z-score [7] | PBM binding z-score [8] | PBM binding z-score [9] | PBM binding z-score [10]
1 | GGAACGAGGGCATTCGAGTTGATAACATGGCGAT | 2.75 | 2.1 | 0.243 | 0.0771 | 0.605 | 4.02 | 1.36 | 0.915 | -0.696 | 1.68
2 | TGAATGAGGTTATAAGTTCAGGGAACGTTGCAAA | 1.14 | 1.78 | 0.562 | 0.599 | 1.97 | 3.24 | 1.46 | 3.81 | 0.0281 | 2.87
3 | TCTGCTAGGTCACCGATGGTCAGCTAATCTGCTA | 4.6 | 4.81 | 0.945 | 0.734 | 0.378 | 1.91 | -1.04 | 2.75 | -1.39 | 4.36
4 | CCTACTGGGCCATTCAGAAGTCATTGATCATATG | 4.43 | 3.36 | -0.17 | -0.487 | 0.0197 | -0.557 | -0.689 | -0.413 | 0.126 | 0.115
5 | CGTCAAAGTTCAAGGTAACGAAACAGAAAGCAGC | 0.745 | 2.29 | 0.604 | 0.231 | 3.5 | 3.94 | 2.79 | 3.53 | 1.57 | 5.11
6 | ATCTCTAGGTAACAAGTTCAGTGAAAGAGAGGAC | 3.46 | 3.2 | 1.03 | 1.64 | 1.58 | 1.71 | 2.41 | 0.933 | 1.19 | 1.85
7 | CGAAAGAGGGCATGAGTTGATAGCAAATGCCGAT | 2.11 | 1.03 | 0.384 | -0.376 | -0.223 | 0.604 | -0.0785 | 0.777 | -0.0626 | 2.08
8 | AGAACGAGGTTAAGATCAGGGAAACAGAATACAT | 1.95 | 2.16 | 1.47 | 0.398 | 0.757 | 1.27 | 0.776 | 1.89 | 0.576 | 1.91
9 | CCTTACGGGTCACGCCAGGTTATAGCATCGGAGT | 3.85 | 4.83 | 0.182 | 0.0773 | 2.19 | 5.46 | 0.316 | 4.98 | 1.14 | 4.35
10 | AGTCAAAGTTCATCTAGGAAACGTAAGATATGCT | 0.0279 | 2.61 | 1.09 | 0.7 | 2.32 | 4.53 | 3.68 | 3.18 | 1.09 | 5.02
11 | ATCTGTAGGTAAAGTTCAGTGAAAGATCGATAGA | 1.48 | 2.2 | 1.04 | 0.902 | 1.06 | 1.41 | 1.84 | 0.99 | 0.559 | 2.53
12 | TCTGCTAGTTCAGTTGGTCAGCTAACGAGCTGCC | 0.762 | 0.394 | -0.505 | -0.636 | -1.77 | -0.0751 | -0.641 | -0.244 | -1.61 | 0.778
13 | CCTACTGGGCCAAGGTCATCGATCAGTCAAAGCA | 4 | 4.6 | -0.807 | -0.598 | 1.98 | 3.71 | 0.25 | 4.34 | 0.517 | 3.65
14 | CCGAGTAGGTTATGGGGGATTCAGGCAACGGTGA | 4.03 | 3.95 | 3.42 | 4.43 | 2.01 | 1.17 | 1.05 | 1.26 | 1.69 | 1.33
15 | CCTCCAAGGTCAAGGTCAGTGAAAGAGACTCGAA | 2.84 | 4.47 | 0.309 | -0.405 | 3.87 | 4.83 | 1.54 | 5.14 | 2.11 | 5.8
16 | ATTTCTAGGTAACCAAGTTCAGTGAATGCCGAAC | 5.61 | 4.97 | 2.81 | 3.03 | 1.16 | 2.1 | 1.89 | 0.832 | 1.02 | 1.49
17 | ATATGTAGGATAAGGGTCATTCAGGTTGGTTCGC | 4.06 | 5.32 | 1.23 | 0.978 | 3.23 | 4.9 | 2.87 | 4.72 | 2.11 | 3.18
18 | CCAGACAGGTGAGAAGCTAACTCAGCCTCGATTA | 1.24 | 0.141 | -0.708 | -1.08 | 0.381 | -0.471 | -0.163 | -0.265 | 0.766 | 0.227
19 | TCTATTAGTTTAAGGGCAACCGACGAGTCCGTTT | 2.37 | 0.624 | 0.439 | 1.5 | 1.46 | 1.39 | 1.67 | 1.39 | 1.3 | 2.22
20 | ATCTCTAGGTAACCAAGTTCAGTGACTGCCGAAC | 4.09 | 2.78 | 0.981 | 0.674 | 1.09 | 2.14 | 2.22 | 0.968 | 1.12 | 1.14
21 | TTACCAAGGTGAAAGGTCGTTGGTGCACGCCTTG | 3.18 | 5.34 | 0.205 | 0.977 | 2.46 | 4.31 | 0.449 | 6.09 | -0.639 | 3.31
22 | CGTCCAAGGACATAGGAGGTCAGTGAAGACAGAT | 0.24 | 1.36 | -0.861 | -1.72 | 1.48 | 2.07 | 0.81 | 2.11 | 0.692 | 2.76

Row | Sequence | PBM binding z-score [1] | PBM binding z-score [2] | PBM binding z-score [3] | PBM binding z-score [4] | PBM binding z-score [5] | PBM binding z-score [6] | PBM binding z-score [7] | PBM binding z-score [8] | PBM binding z-score [9] | PBM binding z-score [10]
23 | ATGTGTAGGTTATCGGGTCATTCAGTTTGCGCAT | 4.63 | 5.37 | 1.53 | 2.39 | 3.67 | 4.09 | 9.38 | 4.11 | 2.56 | 2.75
24 | GGAACGTGGGCAAGTTGATAGCAGAGTTTGATGG | 0.19 | -0.544 | -0.762 | -0.713 | -0.313 | -0.46 | 0.121 | -0.634 | -0.639 | -0.191
25 | GGAACGAGGGCATGTTGATAGCAGAGTTTGATGG | 2.6 | 1.79 | 0.588 | -0.313 | 0.877 | 0.633 | 0.542 | 0.117 | 0.262 | 1.81
26 | ATCTCTAGGTAAGACTCAGTTCTGTGAAGAACGC | 1.91 | 0.663 | 0.175 | 0.855 | 0.76 | 0.28 | 0.287 | 0.274 | 1.02 | -0.117
27 | TCGAGTAGGTTAGTCGGGGCATTTAGCCAACATA | 2.28 | 1.85 | -0.436 | -0.412 | 0.35 | 0.275 | -0.067 | 0.501 | -0.283 | 0.582
28 | TCATATAGGTAAAAGGTGAAAGTAGGTGTGGTAA | 5.54 | 5.11 | 1.51 | 2.06 | 2.38 | 2.11 | 0.728 | 3.45 | 2.24 | 2.06
29 | GCTGCTACGTCAGGTTGGTCAGCTAACGGGTACG | -0.264 | -0.651 | -0.712 | -1.19 | -0.583 | -0.691 | -0.732 | -0.51 | -1.16 | -0.154
30 | ATCTCTAGGTAAAAGTCCAGTGAATCCCGAGGAT | 2.07 | 1.54 | 0.922 | 0.924 | 0.148 | -0.1 | 0.357 | -0.148 | 0.615 | 0.582
31 | GCTAGTTGGTAAGTAAAAGGTCACACACCGGTCG | 0.354 | 3.04 | -0.0152 | 0.693 | 5.08 | 5.18 | 1.13 | 6.32 | 2.74 | 4.08
32 | TAGCCTAGTTCATGGGCCAGTATACCACGCGAAC | 0.459 | 0.731 | -0.299 | -0.226 | -0.229 | 0.408 | 0.205 | 0.216 | -0.319 | 1.37
33 | CCTAGCAGGCCAGGGTCACACAAGCATTTCGCTT | 0.592 | 1.47 | -0.955 | -1.08 | 1.19 | 3.43 | -0.631 | 4.06 | 0.145 | 2.9
34 | CGTGCAAGGTCAGCAGGTCAGTGAAAGCGACGTG | 3.36 | 3.96 | -0.142 | 0.527 | 2.62 | 3.87 | 0.564 | 4.71 | 0.769 | 5.35
35 | GCGACTGGGGCATCAGCAGGTTTCCATAACTTAA | 3.74 | 2.62 | -1.63 | -0.793 | 0.145 | -0.54 | -0.0807 | -0.096 | -0.582 | 0.524
36 | ATCTCGAGGTAAGACTCAGTTCAGTGAAGAACGC | -0.399 | 0.378 | 0.239 | 0.502 | 0.135 | 1.38 | 0.899 | 0.133 | -0.44 | 0.228
37 | ACTCGGAGGACAAAGGTTAGAGCTACGCCAGTGA | 0.161 | 1.72 | -0.577 | -0.0683 | 1.1 | 0.7 | 0.168 | 1.46 | 0.397 | 2.23
38 | CTCGAAAGGTCGATTGAGGTGAGTATACGGATAA | 0.741 | 1.76 | -0.148 | 0.11 | 0.805 | 4.35 | 0.0799 | 3.05 | 0.109 | 3.67
39 | TCTTGTAGATCAATGGAGGTTAAGAAAGTGCGCT | 2.04 | 1.57 | 0.0784 | 1.12 | -0.199 | 2.58 | 0.0457 | 1.16 | 0.49 | 0.504
40 | CCTTACGGGTCATTCCAGGTTATAGCATCGGAGT | 2.86 | 3.39 | 0.145 | -0.0638 | 1.34 | 5.52 | 0.529 | 3.91 | 0.74 | 3.51
41 | ATTACAGGGTCACTAGGCCAGAGTAGGTACGAAT | 3.81 | 5.92 | 2.92 | 2.81 | 2.63 | 3.43 | 0.344 | 4.32 | 1.19 | 4.46
42 | ATCGAAAGGTCGACGAGGTCAGTATACACCGTTT | 1.29 | 2.59 | 1.42 | 0.928 | 2.73 | 5.77 | 9.23 | 5.2 | 1.54 | 4.56
43 | GGAACGAGGGCAAAGTTGAGAGCATCTGTCGACG | 4.15 | 4.7 | 0.813 | 0.305 | 0.644 | 1.42 | -0.0151 | 2.15 | -0.358 | 2.61
44 | CAAACTAGGTCACAGATGTCAAAGTCCGTGCGTA | 8.74 | 8.85 | 3.45 | 2.75 | 2.09 | 2.47 | 0.19 | 3.24 | 1.17 | 4.17
